Data taken from PubChem BioAssay AID1159580 (chemical genetic matrix, 2015).
Out of some 5,500 compounds screened, about 2,000 (36%) were called active. Roughly 18% stayed inconclusive and do not appear here. Cut-off read from the data, not from the text of the source: active = normalized growth mostly below about 0.91 (no sharp cut-off); inconclusive = no clear call, values can overlap the other calls; inactive = mostly above about 0.92. The list shows a part of the results.

Assay: chemical genetic growth profiling, strain panel (AID 1159580);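 note: tested at 20 µM; growth read once vehicle control cultures reached saturation at 30 °C; 1 = growth at the plate median or of vehicle wells; lower values mean less growth of the strain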
Conditions: growth OD

Measured: normalized growth

CC[n+]1c(-c2ccccc2)c2cc(N)ccc2c2ccc(N)cc21
inactive: S. cerevisiae deletion strains, locus YKL160W, strain elf1, hits give low values 0.973 | S. cerevisiae deletion strains, locus YKR001C, strain vps1, hits give low values 0.929 | S. cerevisiae deletion strains, locus YKR026C, strain gcn3, hits give low values 0.955 | S. cerevisiae deletion strains, locus YKR091W, strain srl3, hits give low values 0.97 | S. cerevisiae deletion strains, locus YLL001W, strain dnm1, hits give low values 0.95 | S. cerevisiae deletion strains, locus YLL026W, hits give low values 0.97 | S. cerevisiae deletion strains, locus YLL041C, strain sdh2, hits give low values 0.972 | S. cerevisiae deletion strains, locus YLR027C, strain aat2, hits give low values 0.979 | S. cerevisiae deletion strains, locus YLR039C, strain RIC1, hits give low values 0.771 | S. cerevisiae deletion strains, locus YLR102C, strain apc9, hits give low values 0.942 | S. cerevisiae deletion strains, locus YLR221C, strain rsa3, hits give low values 0.936 | S. cerevisiae deletion strains, locus YLR258W, strain gsy2, hits give low values 0.968 | S. cerevisiae deletion strains, locus YLR262C, strain YPT6 (second series), hits give low values 1.01 | S. cerevisiae deletion strains, locus YLR262C, strain YPT6, hits give low values 0.755 | S. cerevisiae deletion strains, locus YLR342W, strain FKS1 (second series), hits give low values 0.86 | S. cerevisiae deletion strains, locus YLR342W, strain FKS1, hits give low values 0.987 | S. cerevisiae deletion strains, locus YLR357W, strain rsc2, hits give low values 1.04 | S. cerevisiae deletion strains, locus YLR370C, strain arc18, hits give low values 0.955 | S. cerevisiae deletion strains, locus YLR371W, strain rom2, hits give low values 0.917 | S. cerevisiae deletion strains, locus YLR384C, strain iki3, hits give low values 0.966 | S. cerevisiae deletion strains, locus YLR418C, strain cdc73, hits give low values 0.881 | S. cerevisiae deletion strains, locus YML120C, strain ndi1, hits give low values 0.96 | S. cerevisiae deletion strains, locus YMR058W, strain fet3, hits give low values 0.973 | S. cerevisiae deletion strains, locus YMR125W, strain sto1, hits give low values 0.98 | S. cerevisiae deletion strains, locus YMR129W, hits give low values 0.969 | S. cerevisiae deletion strains, locus YMR231W, strain pep5, hits give low values 0.986 | S. cerevisiae deletion strains, locus YMR307W, strain GAS1, hits give low values 0.714 | S. cerevisiae deletion strains, locus YNL153C, strain GIM3, hits give low values 0.888 | S. cerevisiae deletion strains, locus YNL183C, strain NPR1, hits give low values 0.878 | S. cerevisiae deletion strains, locus YNL209W, strain ssb2, hits give low values 0.96 | S. cerevisiae deletion strains, locus YNL322C, strain KRE1 (second series), hits give low values 0.919 | S. cerevisiae deletion strains, locus YNR049C, strain mso1, hits give low values 0.962 | S. cerevisiae deletion strains, locus YOL006C, strain TOP1, hits give low values 0.64 | S. cerevisiae deletion strains, locus YOL012C, strain htz1 0.55 | S. cerevisiae deletion strains, locus YOR070C, strain gyp1, hits give low values 0.967 | S. cerevisiae deletion strains, locus YOR080W, strain dia2, hits give low values 0.988 | S. cerevisiae deletion strains, locus YOR083W, strain WHI5, hits give low values 0.948 | S. cerevisiae deletion strains, locus YOR106W, strain vam3, hits give low values 0.966 | S. cerevisiae deletion strains, locus YOR136W, strain idh2, hits give low values 0.964 | S. cerevisiae deletion strains, locus YOR231W, strain MKK1, hits give low values 0.898 | S. cerevisiae deletion strains, locus YOR265W, strain rbl2, hits give low values 0.974 | S. cerevisiae deletion strains, locus YOR270C, strain vph1, hits give low values 0.856 | S. cerevisiae deletion strains, locus YOR290C, strain snf2, hits give low values 0.937 | S. cerevisiae deletion strains, locus YOR316C, strain cot1, hits give low values 0.933 | S. cerevisiae deletion strains, locus YPL051W, strain arl3, hits give low values 0.989 | S. cerevisiae deletion strains, locus YPL055C, strain LGE1, hits give low values 0.89 | S. cerevisiae deletion strains, locus YPL078C, strain atp4, hits give low values 1.02 | S. cerevisiae deletion strains, locus YPL106C, strain sse1, hits give low values 0.913 | S. cerevisiae deletion strains, locus YPL240C, strain hsp82, hits give low values 0.97 | S. cerevisiae deletion strains, locus YPL256C, strain CLN2, hits give low values 0.855
active: S. cerevisiae deletion strains, locus YJR075W, strain HOC1, hits give low values 0.665 | S. cerevisiae deletion strains, locus YKL009W, strain mrt4, hits give low values 0.867 | S. cerevisiae deletion strains, locus YKL068W, hits give low values 0.881 | S. cerevisiae deletion strains, locus YKL085W, strain MDH1 (second series), hits give low values 0.882 | S. cerevisiae deletion strains, locus YKL085W, strain MDH1, hits give low values 0.882 | S. cerevisiae deletion strains, locus YKL190W, strain CNB1, hits give low values 0.857 | S. cerevisiae deletion strains, locus YLR058C, strain SHM2, hits give low values 0.847 | S. cerevisiae deletion strains, locus YLR113W, strain HOG1, hits give low values 0.831 | S. cerevisiae deletion strains, locus YLR268W, strain sec22, hits give low values 0.777 | S. cerevisiae deletion strains, locus YLR320W, strain mms22, hits give low values 0.872 | S. cerevisiae deletion strains, locus YLR330W, strain CHS5, hits give low values 0.886 | S. cerevisiae deletion strains, locus YML016C, strain PPZ1, hits give low values 0.885 | S. cerevisiae deletion strains, locus YML032C, strain rad52, hits give low values 0.425 | S. cerevisiae deletion strains, locus YML124C, strain tub3, hits give low values 0.932 | S. cerevisiae deletion strains, locus YMR078C, strain ctf18, hits give low values 0.814 | S. cerevisiae deletion strains, locus YMR205C, strain PFK2, hits give low values 0.831 | S. cerevisiae deletion strains, locus YMR223W, strain ubp8, hits give low values 0.825 | S. cerevisiae deletion strains, locus YNL067W, strain RPL9B, hits give low values 0.805 | S. cerevisiae deletion strains, locus YNL071W, strain lat1, hits give low values 0.868 | S. cerevisiae deletion strains, locus YNL233W, strain BNI4, hits give low values 0.841 | S. cerevisiae deletion strains, locus YNL248C, strain rpa49, hits give low values 0.858 | S. cerevisiae deletion strains, locus YNL250W, strain rad50, hits give low values 0.662 | S. cerevisiae deletion strains, locus YNL271C, strain bni1, hits give low values 0.909 | S. cerevisiae deletion strains, locus YNL298W, strain CLA4, hits give low values 0.881 | S. cerevisiae deletion strains, locus YNL307C, strain MCK1, hits give low values 0.855 | S. cerevisiae deletion strains, locus YNR052C, strain pop2, hits give low values 0.885 | S. cerevisiae deletion strains, locus YOL147C, strain pex11, hits give low values 0.898 | S. cerevisiae deletion strains, locus YOR001W, strain rrp6, hits give low values 0.857 | S. cerevisiae deletion strains, locus YOR061W, strain CKA2, hits give low values 0.876 | S. cerevisiae deletion strains, locus YOR069W, strain VPS5, hits give low values 0.891 | S. cerevisiae deletion strains, locus YOR144C, strain elg1, hits give low values 0.906 | S. cerevisiae deletion strains, locus YOR184W, strain ser1, hits give low values 0.73 | S. cerevisiae deletion strains, locus YPR119W, strain clb2, hits give low values 0.925 | S. cerevisiae deletion strains, locus YPR141C, strain kar3, hits give low values 0.886 | S. cerevisiae deletion strains, locus YPR163C, strain tif3, hits give low values 0.781 | S. cerevisiae deletion strains, locus YPR167C, strain met16, hits give low values 0.864 | S. cerevisiae deletion strains, strain wtn01, hits give low values 0.795 | S. cerevisiae strains, strain wild type, hits give low values 0.854
